This note sets out measurements from PubChem BioAssay (NCI).

Holding throughout (test): NCI-60 one-dose screen, 48 h (100 = growth as untreated, 0 = no growth, -100 = all killed)
The subject of one test is SK-MEL-2 melanoma. The conditions noted are these: 10 µM unless noted.
For a further test, the system named is EKVX NSCLC. The conditions noted are these: 10 µM unless noted.
For a further test, the system named is UO-31 renal. The conditions noted are these: 10 µM unless noted.
Another test has as its system TK-10 renal. The note with it: 10 µM unless noted.
Another test relates to ACHN renal. The conditions noted are these: 10 µM unless noted.
For another test, the system named is CAKI-1 renal. The note with it: 10 µM unless noted.
The subject of the next test is HL-60(TB) leukemia. The conditions noted are these: 10 µM unless noted.
In a further test the test system is CCRF-CEM leukemia. The conditions noted are these: 10 µM unless noted.
For a further test, the system named is A498 renal. The conditions noted are these: 10 µM.
Another test relates to SN12C renal. The note with it: 10 µM unless noted.

The panel holds about 83,000 compounds, 20% with a hit somewhere; the sample as a whole holds those more often.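 Method: cells in 96-well plates; compound added at one concentration; 48 h incubation; percent growth measured; values under 10 scored active.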 A number with no mark means an inactive call. Calls of active or inactive are those of the source.

As for `Cn1cccc1C1CC(=O)N(CCC[Se]C#N)C1=O` (centres undefined), the growth in the test with SK-MEL-2 melanoma was -35.2% (active); in the test on EKVX NSCLC, -65.3% (active); in the test on UO-31 renal, -75.9% (active); with TK-10 renal, -69.5% (active); in the test with ACHN renal, -4.46% (active); with CAKI-1 renal it was -80.1% (active). For the same compound, the figures for the growth in the test on HL-60(TB) leukemia and in the test with CCRF-CEM leukemia were -42.8% (active) and 13.8%, respectively.
`O=C1NC(=O)C(=Cc2cccn2CCCCCn2c3ccccc3c(=O)c3ccccc32)C(=O)N1`: the growth with SK-MEL-2 melanoma is 107%; with EKVX NSCLC, 105%; in the test on UO-31 renal it was 79.4%; in the test on TK-10 renal, 101%; in the test on ACHN renal, 105%; in the test with CAKI-1 renal, 103%. In addition, the growth in the test with A498 renal is 104%; in the test on HL-60(TB) leukemia, 92.2%; in the test on CCRF-CEM leukemia, 100%.
As to `CC(=O)O[C@H](C[C@H](C(C)C)N(C)C(=O)[C@@H](NC(=O)[C@H]1CCCCN1C)C(C)C)c1nc(C(=O)N[C@@H](Cc2ccccc2)C[C@H](C)C(=O)O)c(C(C)C)s1`, the growth with SK-MEL-2 melanoma is 23.6%; in the test with EKVX NSCLC, 39.3%; in the test with UO-31 renal it was 41.5%; with TK-10 renal, 61.6%; in the test on ACHN renal, 27.3%; in the test with A498 renal, -8.17% (active). Further, the growth in the test with CCRF-CEM leukemia is 3.84% (active).
Consider `CC[C@H](C)[C@H](NC(=O)C12C3C4C1C1C2C3C41NC)C(=O)N(C)[C@H](C[C@@H](OC(C)=O)c1nc(C(=O)N[C@@H](Cc2ccccc2)C[C@H](C)C(=O)OC)cs1)C(C)C` (some centres undefined), for which the growth was 43% in the test on SK-MEL-2 melanoma; 40.7% in the test on EKVX NSCLC; 51.1% in the test with UO-31 renal; 41.9% with TK-10 renal; 40.8% in the test on ACHN renal; 40.5% with CAKI-1 renal. Moreover, the growth was -12.6% (active) with A498 renal, -14.6% (active) in the test with HL-60(TB) leukemia and 13.2% in the test on CCRF-CEM leukemia.
On to `C#Cc1ccc2c(c1)C(c1ccccc1)=NCC(=O)N2C`, for which the growth was 25.5% in the test on SK-MEL-2 melanoma; 50.2% in the test on EKVX NSCLC; 67.8% in the test with UO-31 renal; 66.1% in the test with TK-10 renal; 51.3% with CAKI-1 renal; 26.7% in the test with A498 renal. In addition, the growth in the test with HL-60(TB) leukemia was 1.49% (active); in the test with CCRF-CEM leukemia it was 48.9%.
Take `C[C@@H]1CCC2[C@@H](C)[C@H](OC(=O)CCC(=O)NCCNC(=O)Cc3cc(=O)oc4cc(N(C)C)ccc34)O[C@@H]3O[C@]4(C)CC[C@@H]1C23OO4` (some centres undefined): the growth was 40.7% in the test with SK-MEL-2 melanoma; 35.3% with EKVX NSCLC; 13% in the test with UO-31 renal; 20% with TK-10 renal; 40.3% in the test with ACHN renal; 44.1% in the test on CAKI-1 renal. Moreover, the values for the growth with A498 renal, in the test with HL-60(TB) leukemia and with CCRF-CEM leukemia were 64.9%, -38.8% (active) and 23%, respectively.
As to `CC[C@H](C)[C@H](NC(=O)c1ccccn1)C(=O)N(C)[C@H](C[C@@H](OC(C)=O)c1nc(C(=O)N[C@@H](Cc2ccccc2)C[C@H](C)C(=O)OC)cs1)C(C)C`, the growth is -8.78% (active) with SK-MEL-2 melanoma; 30.3% in the test on EKVX NSCLC; 42.2% with UO-31 renal; 40.2% in the test on ACHN renal; -5.19% (active) with A498 renal; -21.2% (active) with HL-60(TB) leukemia. In addition, the growth with CCRF-CEM leukemia is 7.71% (active).
Consider `O=C(CCCC1CCCCC1)OCC(Cl)(Cl)Cl`, for which the growth with SK-MEL-2 melanoma is 109%; in the test with SN12C renal, 106%; with UO-31 renal, 91.1%; with TK-10 renal it was 98.7%; with ACHN renal, 110%; in the test with CAKI-1 renal it was 102%. For the same compound, the growth in the test on A498 renal was 60.6%.
As for `COc1ccc(C(O)(C(=O)O)c2ccc(OC)cc2)cc1`, the growth is 78.8% in the test with SK-MEL-2 melanoma; 85% in the test on EKVX NSCLC; 87.6% in the test on UO-31 renal; 88.2% in the test with TK-10 renal; 85.8% with ACHN renal; 100% in the test with CAKI-1 renal. The growth in the test with A498 renal is 95.3%; in the test with HL-60(TB) leukemia, 96.9%; in the test on CCRF-CEM leukemia, 79.8%.
For the compound `COc1cc(C=C2c3ccccc3C(=O)c3ccccc32)ccc1OCCCCOc1cc2c(cc1OC)C(=O)N1CCCC1C=N2` (centres undefined), the growth was -79.6% (active) with SK-MEL-2 melanoma; -49.8% (active) in the test on EKVX NSCLC; -96% (active) in the test on UO-31 renal; -70.2% (active) with TK-10 renal; -62.8% (active) with ACHN renal; -75.5% (active) in the test on CAKI-1 renal. The growth is -78.6% (active) in the test on A498 renal, -21.3% (active) in the test with HL-60(TB) leukemia and -24% (active) with CCRF-CEM leukemia.
Regarding `CCOC(=O)C(Cc1ccc(N(CCCl)CCCl)cc1)NC(=O)C(CC(C)C)NC(C)=O` (centres undefined), the growth is -2.13% (active) with SK-MEL-2 melanoma; 114% with EKVX NSCLC; -48.7% (active) in the test on UO-31 renal; 21.3% in the test with TK-10 renal; 8.89% (active) in the test with ACHN renal; -20.7% (active) with CAKI-1 renal. In addition, the growth was 86.5% in the test with A498 renal, 13.1% in the test with HL-60(TB) leukemia and 12.3% in the test with CCRF-CEM leukemia.
Take `CCCCCCCOC(C(=O)OCCN(CC)CC)(c1ccccc1)c1ccccc1`: the growth with SK-MEL-2 melanoma is 103%; in the test with EKVX NSCLC, 76.1%; with UO-31 renal it was 69%; in the test on TK-10 renal it was 77.8%; in the test with ACHN renal, 92.3%; with CAKI-1 renal, 65.4%. Also, the growth with A498 renal was 82.4%; in the test with HL-60(TB) leukemia, 79.1%; with CCRF-CEM leukemia it was 82.5%.
Take `ClCCN(CCCl)Cc1ccc(Nc2ccnc3cc(Cl)ccc23)cc1`: the growth in the test with SK-MEL-2 melanoma was -19.5% (active); in the test with SN12C renal it was 18.8%; in the test on UO-31 renal, 34.6%; in the test with TK-10 renal it was 59.5%; in the test with ACHN renal, 5.15% (active); in the test with CAKI-1 renal it was -32.8% (active). Also, the growth in the test on A498 renal was 77.1%.
Turning to `O=C(O)c1ccc([S-])cc1.[Au+].c1ccc(CN2[CH-]N(Cc3ccccc3)C(c3ccccc3)=C2c2ccccc2)cc1`, the growth with SK-MEL-2 melanoma was -43.2% (active); with EKVX NSCLC it was -52.9% (active); in the test on UO-31 renal, -79.4% (active); with TK-10 renal, -61.7% (active); in the test on ACHN renal it was -65.7% (active); in the test on A498 renal, -33.8% (active). In addition, the growth with CCRF-CEM leukemia was 1.41% (active).
On to `O=NN1CCCc2cccc(O)c21`, for which the growth is 56.1% in the test on SK-MEL-2 melanoma; 69.4% in the test with EKVX NSCLC; 20.9% with UO-31 renal; 95.9% in the test with TK-10 renal; 17.2% in the test on ACHN renal; 86.8% with A498 renal. In addition, the growth in the test with CCRF-CEM leukemia is 30.2%.
As to `Cc1cc(C)c(CBr)c(C)c1`, the growth with SK-MEL-2 melanoma was 102%; in the test on EKVX NSCLC it was 103%; in the test with UO-31 renal, 85.2%; with TK-10 renal it was 98.1%; in the test with ACHN renal, 104%; with A498 renal, 81.4%. The values for the growth in the test with HL-60(TB) leukemia and in the test on CCRF-CEM leukemia were 59.7% and 106%, respectively.
